# In PubChem BioAssay AID485364 (National Center for Advancing Translational Sciences (NCATS), 2010):
# Out of some 360,000 compounds screened, about 11,000 (3.1%) were called active. A call without a number means that no potency is given here. Roughly 4% stayed inconclusive and do not appear here. Calls come from the whole dose curve; as a rule, active = well fitted inhibition curve with a large enough effect; inconclusive = small, poorly fitted or top-dose-only effect; inactive = no such curve, though single readings can be large or run the other way. Only a selection was taken, and actives are over-represented in it overall.
# Molecular target: Schistosoma mansoni thioredoxin glutathione reductase (TGR) (UniProt Q962Y6)
# Experiment: qHTS Assay for the Inhibitors of Schistosoma Mansoni Peroxiredoxins; note: nearly all actives have a fitted effect of over 60% in size
# Settings: purified TGR, DTNB reduction, TNB absorbance 405 nm; series mostly up to 114 µM
# Summary of the method: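 Kinetic colorimetric format: TGR-catalysed, NADPH-driven DTNB reduction monitored via TNB absorbance. Enzyme dispensed at 20 nM; compound exposure 15 min at room temperature before reaction start.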
# Potency is the fitted concentration of half-maximal effect.
row,SMILES,Potency
1,CN(c1ccccc1)S(=O)(=O)c1ccc(Cl)c(C(=O)OCC(N)=O)c1,inactive
2,Cc1cccc(C(=O)Nc2ccc(S(=O)(=O)N3CCCCC3c3cccnc3)cc2)c1 (centres undefined),inactive
3,Cc1cc(=O)n2[nH]c(-c3sccc3-n3c(C)ccc3C)cc2n1,31.6 µM (active)
4,CCOc1cc(/C=C(\C#N)C(=O)Nc2ccccc2C)ccc1OCc1cc(=O)n2nc(CC)sc2n1,inactive
5,Cc1ccc(CN2COc3cc(C)c4c(oc(=O)c5ccccc54)c3C2)cc1,inactive
6,CCOC(=O)c1ccc(NC2=CC(c3ccc(OCC)cc3)N(c3ccc(C(=O)OCC)cc3)C2=O)cc1 (centres undefined),inactive
7,O=C(NCc1ccncc1)C(=O)NCc1ccco1,inactive
8,COc1ccc(CCNC(=O)C(=O)NCc2ccccc2C)cc1OC,inactive
9,CCOc1ccc(CNC(=O)C2CCC(=O)N2C2CCCC2)cc1OC (centres undefined),inactive
10,Cn1c(SCC(=O)Nc2nccs2)nnc1-c1cccnc1,inactive
11,NS(=O)(=O)c1ccc2nc(NC(=O)COc3ccccc3)sc2c1,inactive
12,Cc1ccccc1CN1CCC(CNC(=O)c2cc3ccc4cccnc4c3[nH]2)CC1,inactive
13,CC(C)OC(=O)CN1CCN(c2ccc(Cl)cc2)CC1,inactive
14,O=C(NC(=S)Nc1ccc(Cl)c(C(=O)O)c1)c1cncc(Br)c1,12.6 µM (active)
15,Cc1nc(CN2CCN(C(=O)CCc3nnc(Cc4c[nH]c5ccccc45)o3)CC2)cs1,39.8 µM (active)
16,C/C(=N/NC(=O)CC(=O)N/N=C(\C)c1ccc([N+](=O)[O-])cc1)c1ccc([N+](=O)[O-])cc1,inactive
17,Cc1cccc(C2CC(=O)Oc3c2c(=O)n(C)c2ccccc32)c1 (centres undefined),inactive
18,CC(C)CCN1CCN(Cc2ccc(C(F)(F)F)cc2)CC1CCO (centres undefined),inactive
19,COC(=O)c1ccc(NC(=O)CCc2c(C)nc3c(c(C)nn3-c3ccc(C)cc3)c2C)cc1,inactive
20,O=C(CSc1nnc(-c2ccco2)n1CC1CCCO1)c1ccccc1 (centres undefined),25.1 µM (active)

row,SMILES,Potency
1,Cc1ccc(N2CC(NC(=O)Cc3cccs3)CC2=O)cc1 (centres undefined),inactive
2,CC(=O)Oc1cc2c(C(=O)NCCN3CCOCC3)c(C)oc2c2ccccc12,25.1 µM (active)
3,CC(Nc1ccc(-c2nc(-c3ccco3)no2)cc1[N+](=O)[O-])c1ccccc1 (centres undefined),31.6 µM (active)
4,O=C(CCS(=O)(=O)c1cc(Br)cc2c1N(C(=O)C1CC1)CC2)Nc1ccc(C(F)(F)F)cc1,inactive
5,Cc1ccc(NC(=O)Nc2sc3nc4n(c(=O)c3c2C)CCC(C)CC4)c(Cl)c1 (centres undefined),inactive
6,CCc1ccc(CN(C)Cc2nc(Cc3ccccc3)no2)nc1,inactive
7,C=CCn1c(SCC(=O)NCCCO)nc2sc3c(c2c1=O)CCC3,inactive
8,COc1ccc(-c2onc(C)c2C)cc1S(=O)(=O)NCC1CCN(Cc2cccc(F)c2)CC1,inactive
9,CCOc1ccc(S(=O)(=O)Nc2ccc3oc4c(c3c2)CC(C)CC4)cc1 (centres undefined),inactive
10,COc1ccccc1C(CNC(=O)c1cccc(S(=O)(=O)Nc2ccc(F)cc2)c1)N(C)C (centres undefined),inactive
11,CCCC(=O)Nc1ccc(NC(=O)c2sc3ccccc3c2Cl)cc1,inactive
12,Cc1ccc(CN2CCC(CNC(=O)c3cnn(-c4ccc(C)cc4)c3C3CCN(C(=O)OC(C)(C)C)CC3)CC2)cc1,inactive
13,Cn1c(=O)c(Sc2ccc(Cl)cc2)c(O)c2ccccc21,inactive
14,CC(C)Cn1c(C2CC(=O)N(c3ccccc3Cl)C2)nc2ccccc21 (centres undefined),inactive
15,CCOc1ccc(N(Cc2ccccc2)C(=O)c2nc(SCC)ncc2Cl)cc1,inactive
16,Cc1ccc(CCNC(=O)c2ccc3c(c2)nc2n3CCC(C)C2)cc1 (centres undefined),inactive
17,COC(=O)C1=C(c2ccc(F)cc2OCc2ccccc2)C[C@@H]2CC[C@H]1N2C(=O)NCc1ccc(OC)c(OC)c1,inactive
18,CCOc1ccc(N(CC)C(=O)c2noc3c2COc2ccc(C)cc2-3)cc1,inactive
19,CCCCCCC(=O)N(O)C1CC(=O)N(c2ccccc2)C1=O (centres undefined),0.282 µM (active)
20,COc1ccc(C2/C(=C(/O)c3ccc(OC(C)C)cc3)C(=O)C(=O)N2CCCN2CCOCC2)cc1 (centres undefined),20 µM (active)

row,SMILES,Potency
1,CC1=C/C(=N\OS(=O)(=O)c2ccccc2)C=CC1=O,2.24 µM (active)
2,Cc1cc(=O)[nH]c(N/N=C/c2ccc3c(c2)OCCO3)n1,39.8 µM (active)
3,CCc1ccc(NC(=O)CN2CCSc3ccc(S(=O)(=O)N4CCCC4)cc32)cc1,inactive
4,CC(=O)N1CC(C)c2scc(C)[n+]2-c2ccccc21 (centres undefined),1.58 µM (active)
5,COc1cc(C2CC(=O)N3CN(Cc4ccccc4)CSC3=C2C#N)ccc1OCc1ccccc1 (centres undefined),8.91 µM (active)
6,COc1ccc(-c2cc(C(=O)Nc3sc4c(c3C(N)=O)CCCC4)no2)cc1,inactive
7,Cc1ccc(Nc2c(-c3ccc(C)s3)nc3ccccn23)cc1,inactive
8,COc1ccc(Cn2ccn(Cc3cccc(OC)c3)c(=O)c2=O)cc1,inactive
9,Cc1ccc(CNC(=O)C(=O)c2cn(CC(=O)N3CCOCC3)c3ccccc23)cc1,inactive
10,CCN(CC)C(=O)CSc1nc2cc3c(cc2c(=O)n1CCCC(=O)NCc1ccc2c(c1)OCO2)OCO3,inactive
11,Cc1nn2c(c1-c1ccccc1)N=C(c1ccco1)CC2c1ccccc1 (centres undefined),10 µM (active)
12,CCOc1ccc(Nc2nc3c(S(=O)(=O)c4cccc(Cl)c4)nnn3c3ccsc23)cc1,inactive
13,N#Cc1cccc(CN2CCC(=O)N(CCO)CC2)c1,inactive
14,CCCN1CCN(CCCNC(=O)c2ccc3nc(Cc4ccccc4)oc3c2)CC1,inactive
15,Oc1c(C(c2ccccc2Cl)N2CCOCC2)sc2nc(-c3ccco3)nn12 (centres undefined),inactive
16,COc1ccc(-c2cc(-c3nc(-c4cc(OC)c(OC)c(OC)c4)no3)[nH]n2)c(OC)c1,inactive
17,O=C(NCCc1ccccc1)C(=O)NCC(c1ccco1)S(=O)(=O)c1ccccc1 (centres undefined),inactive
18,CCOC(=O)c1ccc(-c2ccc(/C=C(\C#N)C(=O)Nc3ccc(OCC)cc3)o2)cc1,inactive
19,C=Cc1ccc(Cn2c(C(=O)O)c(CNC3CCCC3)c3ccc(C)cc32)cc1,inactive
